Key:
[1] = molecular target: Sphingosine kinase 1 (Homo sapiens) (UniProt Q9NYA1); conditions: at 1 µM;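 note: mean SPHK1 inhibition value reported from the GSK PKIS kinase panel screen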
[2] = molecular target: T1, Sphingosine kinase 2 (Homo sapiens) (UniProt Q9NRA0); conditions: at 1 µM
T1 sequence (whole entry): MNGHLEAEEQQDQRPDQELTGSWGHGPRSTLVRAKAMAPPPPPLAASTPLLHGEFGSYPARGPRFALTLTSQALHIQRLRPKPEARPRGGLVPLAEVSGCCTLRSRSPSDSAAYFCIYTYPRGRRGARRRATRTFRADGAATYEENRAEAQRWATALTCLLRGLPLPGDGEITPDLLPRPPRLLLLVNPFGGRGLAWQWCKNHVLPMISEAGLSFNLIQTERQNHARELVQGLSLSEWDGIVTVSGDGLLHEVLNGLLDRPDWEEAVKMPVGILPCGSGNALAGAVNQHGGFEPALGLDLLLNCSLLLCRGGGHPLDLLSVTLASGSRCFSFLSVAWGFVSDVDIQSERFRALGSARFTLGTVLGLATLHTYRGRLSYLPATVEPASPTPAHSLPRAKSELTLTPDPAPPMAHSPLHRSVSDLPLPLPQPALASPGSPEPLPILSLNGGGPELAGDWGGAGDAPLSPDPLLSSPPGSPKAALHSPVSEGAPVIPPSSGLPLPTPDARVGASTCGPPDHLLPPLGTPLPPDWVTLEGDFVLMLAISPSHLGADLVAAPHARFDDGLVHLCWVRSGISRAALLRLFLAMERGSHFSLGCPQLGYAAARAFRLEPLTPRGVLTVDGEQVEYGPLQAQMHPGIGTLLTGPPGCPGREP

[3] = molecular target: Casein kinase II subunit alpha (Homo sapiens) (UniProt P68400); conditions: at 0.1 µM
Casein kinase II subunit alpha (Homo sapiens), sequence (P68400 whole entry, looked up): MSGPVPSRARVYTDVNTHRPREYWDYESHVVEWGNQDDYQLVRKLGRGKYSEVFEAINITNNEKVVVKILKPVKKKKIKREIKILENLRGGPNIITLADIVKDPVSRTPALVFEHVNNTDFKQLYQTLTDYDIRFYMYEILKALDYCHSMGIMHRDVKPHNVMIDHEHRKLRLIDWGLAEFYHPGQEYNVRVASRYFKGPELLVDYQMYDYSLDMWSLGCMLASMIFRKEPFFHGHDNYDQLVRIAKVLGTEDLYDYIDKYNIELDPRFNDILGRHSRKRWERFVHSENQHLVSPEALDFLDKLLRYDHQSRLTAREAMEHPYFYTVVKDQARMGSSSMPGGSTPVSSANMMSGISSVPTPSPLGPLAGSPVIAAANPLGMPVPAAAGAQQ

[4] = molecular target: Casein kinase II subunit alpha (Homo sapiens) (UniProt P68400); conditions: at 1 µM
[5] = molecular target: T2, Inhibitor of nuclear factor kappa-B kinase subunit alpha (Homo sapiens) (UniProt O15111); conditions: at 0.1 µM
T2 sequence (whole entry): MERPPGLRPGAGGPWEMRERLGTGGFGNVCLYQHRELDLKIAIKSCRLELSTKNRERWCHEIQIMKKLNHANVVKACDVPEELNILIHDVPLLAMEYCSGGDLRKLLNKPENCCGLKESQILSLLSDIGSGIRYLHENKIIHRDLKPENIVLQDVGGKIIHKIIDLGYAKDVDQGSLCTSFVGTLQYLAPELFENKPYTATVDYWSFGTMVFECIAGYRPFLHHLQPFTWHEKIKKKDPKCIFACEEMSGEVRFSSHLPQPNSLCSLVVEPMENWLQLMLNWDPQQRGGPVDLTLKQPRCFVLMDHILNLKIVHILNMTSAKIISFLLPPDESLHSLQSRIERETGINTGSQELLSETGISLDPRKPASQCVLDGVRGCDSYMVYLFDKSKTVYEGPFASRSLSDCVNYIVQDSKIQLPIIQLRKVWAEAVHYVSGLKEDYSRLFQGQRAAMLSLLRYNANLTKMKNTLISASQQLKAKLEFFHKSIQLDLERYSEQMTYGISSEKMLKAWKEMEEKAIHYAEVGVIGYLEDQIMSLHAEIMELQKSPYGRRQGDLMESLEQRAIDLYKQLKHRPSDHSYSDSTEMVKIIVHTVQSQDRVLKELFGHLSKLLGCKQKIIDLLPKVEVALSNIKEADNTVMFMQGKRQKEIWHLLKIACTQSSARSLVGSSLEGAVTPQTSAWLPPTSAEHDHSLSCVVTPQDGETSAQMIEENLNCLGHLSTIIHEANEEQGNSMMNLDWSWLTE

[6] = molecular target: T2, Inhibitor of nuclear factor kappa-B kinase subunit alpha (Homo sapiens); conditions: at 1 µM
[7] = molecular target: T3, Inhibitor of nuclear factor kappa-B kinase subunit beta (Homo sapiens) (UniProt O14920); conditions: at 0.1 µM
T3 sequence (whole entry): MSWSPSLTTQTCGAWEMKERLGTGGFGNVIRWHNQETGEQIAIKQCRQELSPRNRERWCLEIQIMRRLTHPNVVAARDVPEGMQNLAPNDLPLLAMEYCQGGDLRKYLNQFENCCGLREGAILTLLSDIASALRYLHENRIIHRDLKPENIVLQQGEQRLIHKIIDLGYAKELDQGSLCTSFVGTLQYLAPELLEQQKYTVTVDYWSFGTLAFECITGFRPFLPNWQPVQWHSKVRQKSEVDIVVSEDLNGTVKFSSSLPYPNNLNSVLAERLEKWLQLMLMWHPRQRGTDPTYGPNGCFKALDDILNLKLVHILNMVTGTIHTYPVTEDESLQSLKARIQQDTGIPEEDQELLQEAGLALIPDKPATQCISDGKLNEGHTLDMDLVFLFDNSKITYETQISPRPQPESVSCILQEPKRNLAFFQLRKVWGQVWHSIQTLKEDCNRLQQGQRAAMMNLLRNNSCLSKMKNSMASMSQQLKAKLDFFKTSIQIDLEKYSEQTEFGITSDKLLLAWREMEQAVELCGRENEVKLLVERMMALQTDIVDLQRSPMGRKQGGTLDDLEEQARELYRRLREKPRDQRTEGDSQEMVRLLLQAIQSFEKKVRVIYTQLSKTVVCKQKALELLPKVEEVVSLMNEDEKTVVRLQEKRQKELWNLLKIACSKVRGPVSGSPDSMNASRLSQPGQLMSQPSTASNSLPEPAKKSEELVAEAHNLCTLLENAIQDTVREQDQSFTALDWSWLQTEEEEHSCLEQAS

[8] = molecular target: T3, Inhibitor of nuclear factor kappa-B kinase subunit beta (Homo sapiens); conditions: at 1 µM
[9] = molecular target: T4, Inhibitor of nuclear factor kappa-B kinase subunit epsilon (Homo sapiens) (UniProt Q14164); conditions: at 0.1 µM
T4 sequence (whole entry): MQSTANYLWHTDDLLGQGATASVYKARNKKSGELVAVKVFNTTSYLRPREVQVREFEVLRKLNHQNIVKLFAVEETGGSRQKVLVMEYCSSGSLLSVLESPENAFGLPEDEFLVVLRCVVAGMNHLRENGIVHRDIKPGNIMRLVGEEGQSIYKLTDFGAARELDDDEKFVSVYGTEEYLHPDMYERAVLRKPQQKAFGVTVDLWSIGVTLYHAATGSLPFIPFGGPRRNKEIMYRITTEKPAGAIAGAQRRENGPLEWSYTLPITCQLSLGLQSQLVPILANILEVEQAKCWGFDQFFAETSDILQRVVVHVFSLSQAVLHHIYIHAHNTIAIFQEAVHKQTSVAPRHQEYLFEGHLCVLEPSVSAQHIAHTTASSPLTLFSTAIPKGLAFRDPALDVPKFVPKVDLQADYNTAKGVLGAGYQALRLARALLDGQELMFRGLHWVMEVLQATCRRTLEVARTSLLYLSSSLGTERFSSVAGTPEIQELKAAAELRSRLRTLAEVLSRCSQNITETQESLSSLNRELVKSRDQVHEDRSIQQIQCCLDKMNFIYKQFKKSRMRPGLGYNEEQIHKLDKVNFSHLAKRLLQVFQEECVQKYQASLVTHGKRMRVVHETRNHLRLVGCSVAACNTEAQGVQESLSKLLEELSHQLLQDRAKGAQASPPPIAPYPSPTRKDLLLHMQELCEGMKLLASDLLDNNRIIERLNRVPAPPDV

[10] = molecular target: T4, Inhibitor of nuclear factor kappa-B kinase subunit epsilon (Homo sapiens); conditions: at 1 µM
[11] = molecular target: T5, Serine/threonine-protein kinase Nek1 (Homo sapiens) (UniProt Q96PY6); conditions: at 0.1 µM
T5 sequence (whole entry): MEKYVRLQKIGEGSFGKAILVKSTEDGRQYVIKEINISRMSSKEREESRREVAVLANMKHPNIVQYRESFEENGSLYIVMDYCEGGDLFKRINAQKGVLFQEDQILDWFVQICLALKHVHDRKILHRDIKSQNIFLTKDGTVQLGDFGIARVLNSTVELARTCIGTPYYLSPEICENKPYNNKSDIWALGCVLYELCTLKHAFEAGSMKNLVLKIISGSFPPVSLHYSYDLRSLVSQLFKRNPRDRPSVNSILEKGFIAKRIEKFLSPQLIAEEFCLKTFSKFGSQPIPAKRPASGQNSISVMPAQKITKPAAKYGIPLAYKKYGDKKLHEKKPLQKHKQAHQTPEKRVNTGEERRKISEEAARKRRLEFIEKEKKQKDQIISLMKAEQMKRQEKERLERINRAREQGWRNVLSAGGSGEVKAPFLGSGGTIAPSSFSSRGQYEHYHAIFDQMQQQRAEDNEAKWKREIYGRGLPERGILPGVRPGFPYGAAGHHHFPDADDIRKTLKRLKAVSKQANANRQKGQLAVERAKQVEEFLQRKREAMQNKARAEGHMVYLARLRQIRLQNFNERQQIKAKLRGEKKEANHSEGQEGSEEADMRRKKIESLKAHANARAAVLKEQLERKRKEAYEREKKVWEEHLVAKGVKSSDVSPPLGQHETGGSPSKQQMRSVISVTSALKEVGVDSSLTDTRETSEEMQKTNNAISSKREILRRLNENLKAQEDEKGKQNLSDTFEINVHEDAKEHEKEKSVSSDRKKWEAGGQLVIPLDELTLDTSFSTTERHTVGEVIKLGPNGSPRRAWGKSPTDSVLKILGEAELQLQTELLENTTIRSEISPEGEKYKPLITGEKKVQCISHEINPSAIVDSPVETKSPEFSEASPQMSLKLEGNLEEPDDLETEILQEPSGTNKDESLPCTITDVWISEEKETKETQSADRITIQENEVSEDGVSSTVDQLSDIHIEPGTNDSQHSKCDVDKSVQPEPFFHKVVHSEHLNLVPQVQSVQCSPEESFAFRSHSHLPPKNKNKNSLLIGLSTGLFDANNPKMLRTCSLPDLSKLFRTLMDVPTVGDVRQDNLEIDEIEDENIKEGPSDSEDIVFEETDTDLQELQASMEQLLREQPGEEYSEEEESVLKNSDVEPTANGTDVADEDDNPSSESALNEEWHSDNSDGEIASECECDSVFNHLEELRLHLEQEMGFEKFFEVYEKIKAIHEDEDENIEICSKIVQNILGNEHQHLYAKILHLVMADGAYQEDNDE

[12] = molecular target: T5, Serine/threonine-protein kinase Nek1 (Homo sapiens); conditions: at 1 µM
[13] = molecular target: T6, Serine/threonine-protein kinase Nek2 (Homo sapiens) (UniProt P51955); conditions: at 0.1 µM
T6 sequence (whole entry): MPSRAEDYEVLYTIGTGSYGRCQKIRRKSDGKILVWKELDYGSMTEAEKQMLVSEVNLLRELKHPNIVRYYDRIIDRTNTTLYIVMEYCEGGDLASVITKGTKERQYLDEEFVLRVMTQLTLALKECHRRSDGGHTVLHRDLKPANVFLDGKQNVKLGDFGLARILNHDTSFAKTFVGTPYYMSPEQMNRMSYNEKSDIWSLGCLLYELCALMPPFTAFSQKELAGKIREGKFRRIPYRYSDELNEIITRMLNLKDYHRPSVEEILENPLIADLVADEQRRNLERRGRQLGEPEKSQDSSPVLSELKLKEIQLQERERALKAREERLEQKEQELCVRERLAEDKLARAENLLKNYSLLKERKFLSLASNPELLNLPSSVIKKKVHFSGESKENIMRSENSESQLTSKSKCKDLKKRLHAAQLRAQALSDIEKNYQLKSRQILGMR

[14] = molecular target: T6, Serine/threonine-protein kinase Nek2 (Homo sapiens); conditions: at 1 µM
[15] = molecular target: Serine/threonine-protein kinase Nek6 (Homo sapiens) (UniProt Q9HC98); conditions: at 0.1 µM
Serine/threonine-protein kinase Nek6 (Homo sapiens), sequence (Q9HC98 whole entry): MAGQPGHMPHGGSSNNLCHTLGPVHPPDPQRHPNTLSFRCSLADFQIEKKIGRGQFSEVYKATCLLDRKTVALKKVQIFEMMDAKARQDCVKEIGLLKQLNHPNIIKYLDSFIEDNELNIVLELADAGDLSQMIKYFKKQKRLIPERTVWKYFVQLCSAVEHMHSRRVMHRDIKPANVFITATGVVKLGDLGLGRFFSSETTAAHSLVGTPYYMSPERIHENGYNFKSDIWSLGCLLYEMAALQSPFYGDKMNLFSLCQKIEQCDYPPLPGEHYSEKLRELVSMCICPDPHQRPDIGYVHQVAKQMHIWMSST

[16] = molecular target: Serine/threonine-protein kinase Nek6 (Homo sapiens) (UniProt Q9HC98); conditions: at 1 µM
[17] = molecular target: Serine/threonine-protein kinase Nek7 (Homo sapiens) (UniProt Q8TDX7); conditions: at 0.1 µM
Serine/threonine-protein kinase Nek7 (Homo sapiens), sequence (Q8TDX7 whole entry, looked up): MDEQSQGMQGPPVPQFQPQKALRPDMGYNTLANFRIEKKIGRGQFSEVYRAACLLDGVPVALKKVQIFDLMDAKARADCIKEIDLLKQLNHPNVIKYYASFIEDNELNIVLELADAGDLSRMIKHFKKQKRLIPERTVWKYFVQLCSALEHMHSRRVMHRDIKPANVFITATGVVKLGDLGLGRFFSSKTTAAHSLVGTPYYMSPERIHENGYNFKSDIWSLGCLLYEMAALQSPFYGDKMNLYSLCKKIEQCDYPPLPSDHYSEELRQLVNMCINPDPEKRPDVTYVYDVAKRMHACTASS

[18] = molecular target: Serine/threonine-protein kinase Nek7 (Homo sapiens) (UniProt Q8TDX7); conditions: at 1 µM
[19] = molecular target: T7, Serine/threonine-protein kinase Nek9 (Homo sapiens) (UniProt Q8TD19); conditions: at 0.1 µM;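 note: reported value is the mean percent inhibition of NEK9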
T7 sequence (whole entry): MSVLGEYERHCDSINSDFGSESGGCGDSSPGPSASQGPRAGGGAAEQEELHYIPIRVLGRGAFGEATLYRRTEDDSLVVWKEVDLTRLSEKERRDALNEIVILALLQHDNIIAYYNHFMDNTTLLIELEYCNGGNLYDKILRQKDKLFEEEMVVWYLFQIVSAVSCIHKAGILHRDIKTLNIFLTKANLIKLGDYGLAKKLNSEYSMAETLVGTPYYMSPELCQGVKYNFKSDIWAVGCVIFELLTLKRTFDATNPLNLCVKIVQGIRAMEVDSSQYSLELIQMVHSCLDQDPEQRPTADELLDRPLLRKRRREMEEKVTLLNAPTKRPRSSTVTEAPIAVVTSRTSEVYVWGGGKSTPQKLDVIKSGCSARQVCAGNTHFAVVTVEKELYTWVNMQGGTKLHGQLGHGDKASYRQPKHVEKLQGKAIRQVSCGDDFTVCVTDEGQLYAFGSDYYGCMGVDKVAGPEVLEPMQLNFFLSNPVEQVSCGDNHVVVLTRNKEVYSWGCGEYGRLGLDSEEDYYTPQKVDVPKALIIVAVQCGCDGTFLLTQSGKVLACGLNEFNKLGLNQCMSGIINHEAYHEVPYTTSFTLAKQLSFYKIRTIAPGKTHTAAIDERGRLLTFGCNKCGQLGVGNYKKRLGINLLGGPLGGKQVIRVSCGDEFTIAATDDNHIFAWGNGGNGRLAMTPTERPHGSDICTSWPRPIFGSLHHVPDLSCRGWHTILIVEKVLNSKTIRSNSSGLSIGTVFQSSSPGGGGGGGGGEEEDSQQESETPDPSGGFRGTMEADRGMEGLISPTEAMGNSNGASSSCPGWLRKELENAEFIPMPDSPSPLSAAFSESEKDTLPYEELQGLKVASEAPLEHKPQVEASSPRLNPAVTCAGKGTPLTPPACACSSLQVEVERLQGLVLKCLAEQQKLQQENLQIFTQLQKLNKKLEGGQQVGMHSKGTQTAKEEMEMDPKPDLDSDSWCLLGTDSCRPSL

Sphingosine kinase 1 (Homo sapiens), sequence (Q9NYA1 whole entry): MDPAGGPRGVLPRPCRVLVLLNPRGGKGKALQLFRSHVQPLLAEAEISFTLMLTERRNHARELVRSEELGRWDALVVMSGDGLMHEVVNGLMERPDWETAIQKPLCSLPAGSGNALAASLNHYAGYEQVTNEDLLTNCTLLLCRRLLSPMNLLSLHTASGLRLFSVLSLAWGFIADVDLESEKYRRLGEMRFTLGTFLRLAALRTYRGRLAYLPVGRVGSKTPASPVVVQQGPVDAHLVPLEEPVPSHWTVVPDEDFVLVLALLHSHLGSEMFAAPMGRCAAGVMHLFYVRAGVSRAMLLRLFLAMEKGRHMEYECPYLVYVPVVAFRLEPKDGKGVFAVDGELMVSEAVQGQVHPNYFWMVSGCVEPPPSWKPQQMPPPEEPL

Structure (SMILES): C[C@@H](Oc1cc(-n2cnc3ccc(OCC4CCN(C)CC4)cc32)sc1C(N)=O)c1ccccc1Cl
- inhibition [1]: 1.57%
- inhibition [2]: -0.12%
- inhibition [3]: 6.48%
- inhibition [4]: 19.4%
- inhibition [5]: 5.03%
- inhibition [6]: 1.69%
- inhibition [7]: 1.98%
- inhibition [8]: 3.37%
- inhibition [9]: 2.73%
- inhibition [10]: 7.27%
- inhibition [11]: 17.6%
- inhibition [12]: 54.1%
- inhibition [13]: 22.1%
- inhibition [14]: 64.9%
- inhibition [15]: 0.14%
- inhibition [16]: 0.47%
- inhibition [17]: 4.32%
- inhibition [18]: 9.78%
- inhibition [19]: 77.4%

From ChEMBL document CHEMBL1961873, “Compounds: GSK PKIS; Assays: Nanosyn kinase panel” (2012)
